# Results: PubChem BioAssay AID1259420 (Broad Institute, 2018)
# “And” between values parts separate entries of the source, which are not always exact repeats. Equal values may be shown once. The campaign covered roughly 1,000 compounds. About 250 (25%) were called active. Another 31% or so got no clear call; they are omitted. Only a sample is shown. Results with a measured potency or affinity are listed apart. A number with no mark means an inactive call. No rule for the calls is given here.
# Experiment: T. gondii intracellular growth, IFN-gamma absent, dose response, cell-based (AID 1259420);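 also: host cells were HeLa; final incubation lasted 72 hours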
# Conditions: Toxoplasma gondii growth in host cells, no IFN-gamma
compound,measurement,setting,value
COc1ccc(-c2ccc([C@@H]3[C@@H](CO)N4C(=O)CN(C(=O)C5CC5)C[C@@H]34)cc2)cc1,max activity,at 19.5 µM unless noted,19.5% [at 21 µM]
CN1CCCN(CC2(O)CCNC2)CC1 (centres undefined),max activity,at 19.5 µM unless noted,11.3% [at 0.08 µM]
Cc1cccc(-c2ccc([C@H]3[C@H]4CN(C(=O)c5ccc6c(c5)OCO6)CC(=O)N4[C@H]3CO)cc2)c1,max activity,at 19.5 µM unless noted,11.6%
Cc1cccc(-c2ccc([C@@H]3[C@@H](CO)N4C(=O)CN(C(=O)c5ccc6c(c5)OCO6)C[C@H]34)cc2)c1,max activity,at 19.5 µM unless noted,-5.13% [at 0.3 µM]
CN1c2ccc(C3=CCCCC3)cc2[C@@H]2[C@@H](CCN2C(=O)C2CCOCC2)[C@H]1CO,max activity,at 19.5 µM unless noted,-17.2% [at 5 µM]
COc1ccc(-c2ccc3c(c2)[C@H]2[C@H](CCN2C(=O)Nc2ccccc2OC)[C@H](CO)N3C)cc1,max activity,at 19.5 µM unless noted,-12.3% [at 0.6 µM]
N#Cc1ccc(-c2ccc3c(c2)[C@H]2[C@H](CCN2C(=O)C2CCCCC2)[C@@H](CO)N3)cc1,max activity,at 19.5 µM unless noted,-26.1% [at 5 µM]
N#Cc1ccc(-c2ccc3c(c2)[C@@H]2[C@@H](CCN2C(=O)C2CCCCC2)[C@@H](CO)N3)cc1,max activity,at 19.5 µM unless noted,24.3%
CCc1cnc(N2CCc3cc(C(=O)NCC4CC4)c(N(C)C)nc3CC2)nc1,max activity,at 19.5 µM unless noted,11.8% [at 0.6 µM]
CO[C@@H]1CCN(S(=O)(=O)N(C)C)C[C@@H]1Cc1cccc(C)c1,max activity,at 19.5 µM unless noted,-8.52% [at 10 µM]
CCCCOCCOCCOCc1cc2c(cc1CCC)OCO2,max activity,at 19.5 µM unless noted,-10.5% [at 10 µM]
Cc1nc(N2CCCC2)nc2c1CCN(C(=O)c1ccoc1C)CC2,max activity,at 19.5 µM unless noted,-19.1% [at 10 µM]
Cc1cc2nc(CN3CCCC(CCc4ccc(F)cc4F)C3)cc(=O)n2[nH]1 (centres undefined),max activity,at 19.5 µM unless noted,5.72%
O=C(Nc1ccc(F)cc1)N1CC(=O)N2[C@H](CO)[C@@H](c3ccc(-c4cccc(F)c4)cc3)[C@@H]2C1,max activity,at 19.5 µM unless noted,-6.88%
O=C(c1cnccn1)N1CC(=O)N2[C@H](CO)[C@H](c3ccc(-c4cccc(F)c4)cc3)[C@H]2C1,max activity,at 19.5 µM unless noted,15.4% and 19.8%
Cc1ccc(-c2ccc([C@H]3[C@H]4CN(C(=O)NC(C)C)CC(=O)N4[C@H]3CO)cc2)cc1,max activity,at 19.5 µM unless noted,-10.6% [at 0.6 µM]
O=C(c1cnccn1)N1CC(=O)N2[C@H](C1)[C@@H](c1ccc(-c3cccc(F)c3)cc1)[C@@H]2CO,max activity,at 19.5 µM unless noted,25.6%
O=C(Nc1ccc(F)cc1)N1CC(=O)N2[C@H](CO)[C@@H](c3ccc(-c4cccc(F)c4)cc3)[C@H]2C1,max activity,at 19.5 µM unless noted,13.4%
O=C(c1cnccn1)N1CC(=O)N2[C@H](CO)[C@H](c3ccc(-c4cccc(F)c4)cc3)[C@@H]2C1,max activity,at 19.5 µM unless noted,-10.6% [at 0.3 µM]
O=C(c1cnccn1)N1CC(=O)N2[C@H](C1)[C@H](c1ccc(-c3cccc(F)c3)cc1)[C@@H]2CO,max activity,at 19.5 µM unless noted,-9.23% [at 0.16 µM]
C/C=C/c1ccc([C@H]2[C@@H](CO)N3C(=O)CN(C(=O)Nc4ccc(F)cc4)C[C@@H]23)cc1,max activity,at 19.5 µM unless noted,-13% [at 0.16 µM]
CC1CCCCN1C(=O)c1ccnn1-c1ccc2ccc(-c3ccccc3)cn12 (centres undefined),max activity,at 19.5 µM unless noted,-6.05% [at 5 µM]
CC(=O)O[C@@H]1CC2C(C)(CC[C@H](O)C2(C)C)C2CC[C@]3(C)C(=CC(=O)O[C@H]3c3ccoc3)C21C (some centres undefined),max activity,at 19.5 µM unless noted,-5.91% [at 10 µM]
CC(C)n1cnc2c(NCC3CC3)nc(C3CCN(C(=O)c4cccc(F)c4F)CC3)cc21,max activity,at 19.5 µM unless noted,5.98% [at 1.2 µM]
Cc1ccccc1-c1ccc(C2[C@@H]3CN(Cc4cocn4)C[C@H]2N3)cc1 (some centres undefined),max activity,at 19.5 µM unless noted,20.2%
COCC1COCCC12CCN(C(=O)c1ccc(C)nc1)CC2 (centres undefined),max activity,at 19.5 µM unless noted,6.91% [at 2.6 µM]
CCCN(C/C=C/I)C1CCc2cccc(O)c2C1 (centres undefined),max activity,at 19.5 µM unless noted,15.1%
CC(C)NC(=O)N1CC(=O)N2[C@@H](CO)[C@H](c3ccc(/C=C/c4ccccc4)cc3)[C@@H]2C1,max activity,at 19.5 µM unless noted,-13.4% [at 0.16 µM]
O=C(C1CCOCC1)N1CC(=O)N2[C@H](C1)[C@H](c1ccc(/C=C/c3ccccc3)cc1)[C@@H]2CO,max activity,at 19.5 µM unless noted,-15.6% [at 2.6 µM]
CC1=NN(C2CCS(=O)(=O)C2)C(=O)C1(Sc1ccccc1)Sc1ccccc1 (centres undefined),max activity,at 19.5 µM unless noted,14.4% [at 10 µM]
CC(C)CC#Cc1ccc([C@H]2[C@@H](CO)N3C(=O)CN(C(=O)c4cccc(F)c4)C[C@@H]23)cc1,max activity,at 19.5 µM unless noted,25.4%
CC(C)C#Cc1ccc([C@@H]2[C@@H](CO)N(C(=O)c3cccc(F)c3)[C@H]2C#N)cc1,max activity,at 19.5 µM unless noted,-12.4% [at 10 µM]
O=C(CC1CC1)N[C@H]1CN(C(=O)c2ccoc2)C[C@@H]2CCCO[C@H]21,max activity,at 19.5 µM unless noted,-10.1% [at 10 µM]
CCc1c(C)sc2c1CCN(Cc1nc(-c3cccc(C)c3)oc1C)C2c1ccccc1 (centres undefined),max activity,at 19.5 µM unless noted,-7.44% [at 0.08 µM]
O=C1CNC[C@@H]2[C@@H](c3ccc(C#Cc4cccnc4)cc3)[C@@H](CO)N12,max activity,at 2.6 µM,9.41%
same,max activity,at 10 µM,-13%
CC(C)(O)C#Cc1cccc(-c2n[nH]c(Cc3ccccc3)n2)c1,max activity,at 19.5 µM unless noted,21.1%
CCc1ccc(S(=O)(=O)N2CCC3(CC2)NCCN=C3NCc2cc(F)cc(F)c2)cc1,max activity,at 19.5 µM unless noted,-11.1% [at 0.08 µM]
Cc1cccc(CNC2=NCCNC23CCN(S(=O)(=O)c2ccc4c(c2)CCCC4)CC3)c1,max activity,at 19.5 µM unless noted,-9.87%
O=S(=O)(c1ccc2c(c1)CCCC2)N1CCC2(CC1)NCCN=C2NCc1ccc2c(c1)OCO2,max activity,at 19.5 µM unless noted,-6.04% [at 0.08 µM]
Cc1ccc(CNC2=NCCNC23CCN(S(=O)(=O)c2ccc(Cl)s2)CC3)cc1,max activity,at 19.5 µM unless noted,-6.39% [at 2.6 µM]
CCc1ccccc1-c1cccc(-n2cnnc2)c1,max activity,at 19.5 µM unless noted,23.8% [at 10 µM]
CCc1cc(C(=O)Nc2ccc(C)cc2-c2cc(C)[nH]n2)c2c(C)noc2n1,max activity,at 19.5 µM unless noted,-5.68% [at 5 µM]
CN(C)CCN1CCOCC2(CCCN(C(=O)c3ccc4cc[nH]c4c3)C2)C1 (centres undefined),max activity,at 19.5 µM unless noted,-5.04% [at 2.6 µM]
